Screening results (PubChem)
ASK1 inh: human ASK1 kinase inhibition, primary screen | Q99683 | AlphaScreen MKK6 phosphorylation by ASK1, luminescence | inhibition, % at 7.44 µM | actives 0.99% (n = 22,000) | AID 1159602; in the data active = inhibition above about 35%;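 also: 0% = median of compound wells and 100% = no enzyme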
ULK1 primary: blocks human autophagy kinase ULK1. O75385. AlphaScreen Atg13 phosphorylation by ULK1, luminescence. inhibition, % at 5.96 µM. actives 1.9% (n = 30,000). AID 1259251; in the data active = inhibition above about 43%;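 also: 0% = median of compound wells and 100% = no enzyme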
* marks the source's active call; other numbers are inactive results; nt = not tested or not shown. Sampled rows, rich in hits. Any-hit rate of the full collection: about 2.5%.

SMILES	ASK1 inh	ULK1 primary
c1cc(-c2cn[nH]c2)cc(Nc2ccc(N3CCOCC3)cc2)n1	-2	27
O=C(OCC1(COC(=O)c2cccnc2)CCCC(COC(=O)c2cccnc2)(COC(=O)c2cccnc2)C1O)c1cccnc1	nt	45*
Clc1cnc(Nc2ccc(-n3cnc(N4CCOCC4)n3)cc2)nc1-c1ccno1	-29	7
CCCNc1nc(Nc2ccc(C(F)(F)F)cc2)nc2c1ncn2C1CCCCC1	9	-1
O=C(Nc1ccc2c(c1)OCO2)c1cccc(Nc2ccc(-n3ccnc3)cc2)c1	-5	3
CC(C)N(CCNC(=O)C1CCN(c2ccc(Nc3nccc4ccccc34)nn2)CC1)C(C)C	-8	6
CCCNC(=O)c1ccnc(NCCCN2CCCC2=O)c1	-36	60*
COc1cccc(CNC(=O)c2c(C)nc3ccc(-c4ccnc(N)n4)cn23)c1	5	11
Cc1cnc(Nc2ccc3ncccc3c2)nc1NCCCN1CCCC1=O	-13	69*
COc1cccc(CNS(=O)(=O)c2ccc(-c3ncnc4[nH]cc(C)c34)cc2)c1	0	59*
Cc1ncn(-c2ccc(Nc3ncc4cccc(-c5ccn(C)n5)c4n3)cc2)n1	-74	89*
NC(=O)c1ccccc1Nc1ccnc(Nc2ccc(N3CCNCC3)cc2)c1	0	48*
O=C1CCCN1CCCNc1nc(Nc2ncccn2)nc2nc[nH]c12	-18	6
COc1nc(N)nc(-c2ccc3c(ccn3C)c2)n1	12	2
c1ccc(Nc2nccc(NC3CC3)n2)cc1	7	5
CN(C)c1cccc(Nc2nc(NC3CCN(Cc4ccccc4)CC3)c3ncn(-c4ccccc4)c3n2)c1	10	10
NC(=O)c1ccccc1Nc1cc(NC(=O)C2CCc3ccccc32)ncc1C(F)(F)F (configuration not stated)	-14	3
Nc1nc(Nc2nccc3ccccc23)nc2nc[nH]c12	-14	23
COc1cc(Nc2ncc(C)c(NCCCN3CCCC3=O)n2)cc(OC)c1OC	4	76*
O=C(O)c1cc(O)c2c(c1)[C@@H]([C@H]1c3cc(C(=O)O)cc(O)c3C(=O)c3c(O[C@H]4O[C@H](CO)[C@@H](O)[C@H](O)[C@H]4O)cccc31)c1cccc(O[C@H]3O[C@H](CO)[C@@H](O)[C@H](O)[C@H]3O)c1C2=O	nt	67*
CNS(=O)(=O)c1ccccc1Nc1cc(Nc2ccc(N3CCOCC3)cc2OC)ncc1C(F)(F)F	8	91*
CCOC(=O)c1ccccc1O	nt	54*
Cn1nccc1Nc1nccc(NC2CC2)n1	7	2
CCn1c(SCc2cccnc2)nc2c(c1=O)SC(C)C2 (configuration not stated)	nt	6
c1ccc2c(-c3nccc(NC4CC4)n3)csc2c1	0	1
SMILES	ASK1 inh	ULK1 primary
CC(C)n1cnc2c(Nc3ccc(N4CCOCC4)cc3)nc(Nc3nccc4ccccc34)nc21	3	27
Cc1ncn(-c2ccc(Nc3nccc(-c4cc(F)cc(-c5ccnn5C)c4)n3)cc2)n1	19	15
CN(C)c1cccc(Nc2nc(NC3CCN(Cc4ccccc4)CC3)c3ncn(Cc4ccc(C(F)(F)F)cc4)c3n2)c1	34	44*
c1ccc(-c2nc(NCc3nc4ccccc4[nH]3)c3ncn(-c4ccccc4)c3n2)cc1	-1	-20
CC(C)n1cnc2c(Nc3ccc4c(c3)OCO4)nc(Nc3ccccc3)nc21	21	0
CC(C)n1c(Nc2ccccc2)nc2c(NCCCN3CCCC3=O)ncnc21	20	10
NC(=O)c1ccccc1Nc1cc(Oc2ccc(N3CCNCC3)cc2)ncc1C(F)(F)F	-1	60*
O=C(Nc1ccc(-c2cn[nH]c2)cc1SCCN1CCOCC1)C1COc2ccc(F)cc2C1 (configuration not stated)	4	2
CCOc1ccc(-c2cc(=O)c3cc(NC(=O)c4ccc(OC)c(OC)c4)ccc3o2)cc1	nt	7
c1ccc(Nc2nc(NCc3nc4ccccc4[nH]3)c3ncn(-c4ccsc4)c3n2)nc1	8	32
COc1cc(Nc2ncnc3c2nc(-c2ccc(C(=O)N4CCN(C)CC4)cc2)n3C(C)C)cc(OC)c1OC	-9	-18
Cc1ncn(-c2ccc(Nc3nccc(-c4ccc(C#N)c(N5CCCC(O)C5)c4)n3)cc2)n1 (configuration not stated)	12	3
Cn1cc(-c2ccc3cnc(Nc4ccc(-n5cnc(N6CCCC(O)C6)n5)cc4)nc3c2)cn1 (configuration not stated)	6	79*
CCN(CC)C(=O)C1CCCN(c2nc(NCc3nc4ccccc4[nH]3)c3cc(OC)c(OC)cc3n2)C1 (configuration not stated)	-16	49*
CC(C)CC1C(=O)Nc2cc(S(C)(=O)=O)ccc2N1C(=O)c1ccco1 (configuration not stated)	nt	12
CC(=O)Nc1ccc(Nc2nc(NCCCN3CCCC3=O)ncc2C)cc1	-14	35
O=C(Nc1ccc(-c2cn[nH]c2)cc1)[C@H]1Cc2ccccc2CN1	4	20
NC(=O)c1ccc(Nc2ncc(Cl)c(-c3ccccc3)n2)cc1	9	31
NC(=O)c1ccccc1Nc1cc(NC(=O)Cc2ccc3ccccc3c2)ncc1C(F)(F)F	3	25
O=C1CCCN1CCCNc1ccnc(Nc2ncccn2)n1	7	13
CCN(CC)C(=O)C1CCCN(c2nc(Nc3ccc(N4CCOCC4)cc3)c3ncn(CCN4CCCC4=O)c3n2)C1 (configuration not stated)	3	2
